Test systems include HCT-15 colon; HT29 colon; SNB-75 CNS; SNB-19 CNS; U251 CNS; PC-3 prostate; SK-MEL-5 melanoma; UACC-62 melanoma; LOX IMVI melanoma; SK-MEL-28 melanoma; SK-MEL-2 melanoma; EKVX NSCLC; SN12C renal; UO-31 renal; TK-10 renal; ACHN renal; CAKI-1 renal; A498 renal; CCRF-CEM leukemia; MOLT-4 leukemia.
What all share (experiment): NCI-60 one-dose screen, 48 h (100 = growth as untreated, 0 = no growth, -100 = all killed)
Common to all, as to conditions: 10 µM unless noted

This is part of a sample that, as a whole, favours compounds with a hit. Of some 83,000 tested, about 20% had one in any assay.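 Note: values are percent growth. 100 is the growth of untreated cells, values between 100 and 0 indicate rising inhibition; between -100 and 0 indicates cell death.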 Values without a mark were called inactive. Active and inactive are the calls of the source. The calls were made as follows: active = growth percent below 10; inactive = the rest.

With `COc1ccccc1/C=C1\Oc2ccc(O)c(O)c2C1=O`, the growth in the assay with HCT-15 colon was 77.5%; in the assay with HT29 colon, 105%; with SNB-75 CNS, 82.6%; with SNB-19 CNS it was 86.4%; in the assay on U251 CNS, 86.8%; in the assay with PC-3 prostate it was 98.7%. The growth is 99% in the assay with SK-MEL-5 melanoma; 92.1% in the assay with UACC-62 melanoma; 83.5% with LOX IMVI melanoma; 94% with SK-MEL-28 melanoma; 102% in the assay with SK-MEL-2 melanoma; 78.5% in the assay on EKVX NSCLC. Also, the growth was 94.5% in the assay on SN12C renal; 82.1% in the assay with UO-31 renal; 100% in the assay with TK-10 renal; 101% in the assay on ACHN renal; 78.4% in the assay with CAKI-1 renal; 85.1% in the assay with A498 renal. Moreover, the growth in the assay on CCRF-CEM leukemia was 75.5%; with MOLT-4 leukemia, 85%.
As for `CCNC(=O)Oc1ccc(/C(=C(/C)c2ccc(Cl)cc2)c2ccc(OCCN3CCCCCC3)cc2)cc1`, the growth was -31.6% (active) in the assay on HCT-15 colon; -48.4% (active) in the assay on HT29 colon; 75.6% in the assay with SNB-75 CNS; 34.2% with SNB-19 CNS; 27.5% with U251 CNS; 13.4% with PC-3 prostate. For the same compound, the growth in the assay with SK-MEL-5 melanoma is 33.1%; in the assay on UACC-62 melanoma it was 2.74% (active); in the assay with LOX IMVI melanoma, -87.8% (active); with SK-MEL-28 melanoma, -76% (active); with SK-MEL-2 melanoma it was 64.2%; with EKVX NSCLC it was 56.1%. Also, the growth in the assay with SN12C renal is 36.7%; in the assay with UO-31 renal, -9.5% (active); in the assay with TK-10 renal, 84.5%; in the assay with ACHN renal, 42.1%; with CAKI-1 renal, 10.3%; with A498 renal, 64.7%. The growth with CCRF-CEM leukemia was 12.7%; with MOLT-4 leukemia it was 13%.
In the case of `Cn1c(SCC(=O)c2ccco2)nc2ccccc2c1=O`, the growth is 84.9% with HCT-15 colon; 118% in the assay on HT29 colon; 86.2% with SNB-75 CNS; 102% with SNB-19 CNS; 105% in the assay on U251 CNS; 93.6% with PC-3 prostate. Besides, the growth in the assay on SK-MEL-5 melanoma was 98.1%; in the assay on UACC-62 melanoma it was 87%; in the assay on LOX IMVI melanoma, 95.2%; in the assay with SK-MEL-28 melanoma, 108%; in the assay with SK-MEL-2 melanoma, 106%; in the assay with EKVX NSCLC, 55.2%. For the same compound, the growth in the assay with SN12C renal was 105%; with UO-31 renal, 68.7%; in the assay with TK-10 renal, 146%; with ACHN renal it was 101%; with CAKI-1 renal, 74.7%; in the assay with A498 renal, 144%. Moreover, the growth was 98.8% in the assay on CCRF-CEM leukemia and 96% with MOLT-4 leukemia.
As for `Oc1ccc(-c2nc3ccc(/C(=N\N=C\c4ccc(Cl)cc4)c4ccccc4)cc3[nH]2)cc1`, the growth in the assay with HCT-15 colon was 71.1%; in the assay on HT29 colon, 75.4%; with SNB-75 CNS, 93.4%; in the assay on SNB-19 CNS, 91.7%; in the assay with U251 CNS, 86.6%; in the assay with PC-3 prostate it was 52.9%. The growth in the assay on SK-MEL-5 melanoma is 84.1%; in the assay on UACC-62 melanoma it was 84.1%; in the assay on LOX IMVI melanoma, 57.4%; in the assay with SK-MEL-28 melanoma it was 91%; in the assay on SK-MEL-2 melanoma it was 90.6%; in the assay on EKVX NSCLC, 98.9%. The growth in the assay with SN12C renal was 83.5%; with UO-31 renal it was 63.5%; in the assay with TK-10 renal, 105%; with ACHN renal, 86.8%; in the assay on CAKI-1 renal, 76.1%; in the assay on A498 renal, 65.7%. Moreover, the growth was 21.6% in the assay with CCRF-CEM leukemia and 57% in the assay with MOLT-4 leukemia.
For the compound `Nc1cc(C(=O)N/N=C\c2ccc(OC(F)F)c(OC3CCCC3)c2)nn1CC(O)c1ccccc1` (stereo not given), the growth in the assay with HCT-15 colon was 99.1%; in the assay with HT29 colon, 98.2%; in the assay on SNB-75 CNS, 84.1%; in the assay on SNB-19 CNS, 96.4%; in the assay on U251 CNS it was 94.7%; in the assay with PC-3 prostate, 80.7%. For the same compound, the growth in the assay on SK-MEL-5 melanoma is 97.1%; with UACC-62 melanoma, 89.4%; with LOX IMVI melanoma it was 99.1%; in the assay on SK-MEL-28 melanoma, 115%; in the assay on SK-MEL-2 melanoma it was 101%; with EKVX NSCLC it was 104%. Also, the growth is 105% in the assay with SN12C renal; 76.5% with UO-31 renal; 112% in the assay on TK-10 renal; 105% in the assay on ACHN renal; 81.9% in the assay on CAKI-1 renal; 100% with A498 renal. In addition, the growth in the assay with CCRF-CEM leukemia was 92.3%; in the assay with MOLT-4 leukemia, 78.5%.
For the compound `Cc1nc(/N=C(N)/N=C(\N)c2cccc(Br)c2)sc1C`, the growth was 25.1% with HCT-15 colon; 17.8% with HT29 colon; 62.9% in the assay on SNB-75 CNS; 42.9% in the assay with SNB-19 CNS; 47% with U251 CNS; 59.8% in the assay on PC-3 prostate. The growth was 69.8% with SK-MEL-5 melanoma; 28.1% in the assay with UACC-62 melanoma; 43.5% in the assay with LOX IMVI melanoma; 72.8% in the assay with SK-MEL-28 melanoma; 64% in the assay on SK-MEL-2 melanoma; 60.2% with EKVX NSCLC. In addition, the growth in the assay with SN12C renal is 47.3%; with UO-31 renal, 52.5%; with TK-10 renal, 83.3%; in the assay on ACHN renal it was 49.9%; in the assay with CAKI-1 renal, 48.6%; with A498 renal, 43.5%. The growth in the assay with CCRF-CEM leukemia is 34%; with MOLT-4 leukemia, 39.7%.
For the compound `O=C(Nc1ccc(N2CCOCC2)cc1)Nc1ccc2c(ccn2C(=O)c2cccc(F)c2)c1`, the growth is 78.6% in the assay with HCT-15 colon; 76% with HT29 colon; 12.3% in the assay on SNB-75 CNS; 46.9% in the assay with SNB-19 CNS; 41.5% with U251 CNS; 49.3% in the assay on PC-3 prostate. The growth is 69.4% in the assay with SK-MEL-5 melanoma; 42.3% with UACC-62 melanoma; 23% with LOX IMVI melanoma; 59.2% in the assay with SK-MEL-28 melanoma; 77.2% in the assay on SK-MEL-2 melanoma; 73.9% with EKVX NSCLC. Further, the growth in the assay with SN12C renal was 74.2%; in the assay on UO-31 renal, 102%; with TK-10 renal, 86.9%; in the assay with ACHN renal it was 61.8%; in the assay with CAKI-1 renal, 42.3%; in the assay on A498 renal, 87.7%. Moreover, the values for the growth with CCRF-CEM leukemia and with MOLT-4 leukemia were 82.4% and 83.6%, respectively.
`C[C@H](Nc1ncnc2ccc(-c3cnc(Cl)c(NS(C)(=O)=O)c3)cc12)c1ccccc1`: the growth in the assay on HCT-15 colon was -23.7% (active); in the assay with HT29 colon it was -28.9% (active); in the assay on SNB-75 CNS, -3.07% (active); with SNB-19 CNS, -44.3% (active); in the assay with U251 CNS it was -52.6% (active); in the assay on PC-3 prostate it was 2.25% (active). In addition, the growth in the assay on SK-MEL-5 melanoma was -92.7% (active); in the assay on UACC-62 melanoma, -57.8% (active); in the assay with LOX IMVI melanoma, -60.4% (active); with SK-MEL-28 melanoma it was -18.2% (active); with SK-MEL-2 melanoma it was -84.9% (active); in the assay with EKVX NSCLC, -34.3% (active). The growth with SN12C renal was 13.4%; in the assay on UO-31 renal it was -63.5% (active); with TK-10 renal, -82.3% (active); with ACHN renal, 9.8% (active); in the assay with CAKI-1 renal, -22.4% (active); in the assay on A498 renal, -23.8% (active). Besides, the growth with CCRF-CEM leukemia was 7.38% (active); in the assay on MOLT-4 leukemia, -16.5% (active).

Source of the values: PubChem BioAssay (NCI).
